# PubChem BioAssay (EPA / NIEHS)
# Records with an inconclusive call do not appear. The source made the active and inactive calls. The calls were made as follows: active = hit-call score of the fitted dose curve at least 0.9, where 1 is the maximum; inconclusive = response in the unintended direction; inactive = score below 0.9.
# Tests used:
# [1] = molecular target: rat Opioid Receptor, Non-selective Sodium (Na+) Binding, Oprm1 (gene 25601) (UniProt P33535); experiment: NVS_GPCR_rOpiate_NonSelectiveNa: NovaScreen (NVS) G Protein-Coupled Receptor Assay for rat Opioid Receptor, Non-selective Sodium (Na+) Binding (AID 2283311)
# Sequence of rat Opioid Receptor, Non-selective Sodium (Na+) Binding, Oprm1 (gene 25601) (P33535 whole entry, looked up): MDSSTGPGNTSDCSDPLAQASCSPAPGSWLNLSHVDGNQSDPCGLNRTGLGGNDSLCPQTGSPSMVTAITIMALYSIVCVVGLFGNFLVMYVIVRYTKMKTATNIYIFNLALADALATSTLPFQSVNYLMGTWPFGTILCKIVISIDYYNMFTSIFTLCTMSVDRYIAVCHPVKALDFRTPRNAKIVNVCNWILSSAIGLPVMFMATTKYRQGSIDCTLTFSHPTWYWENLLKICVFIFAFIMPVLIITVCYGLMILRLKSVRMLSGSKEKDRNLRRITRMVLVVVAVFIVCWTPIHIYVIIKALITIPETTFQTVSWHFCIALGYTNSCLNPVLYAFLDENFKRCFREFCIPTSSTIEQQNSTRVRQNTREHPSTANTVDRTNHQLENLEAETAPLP
# Outline: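 Filtration radioligand binding on rat forebrain membrane preparations, read 1.5 h after dosing. Single-concentration 25 µM primary screen in duplicate, followed by singleton concentration series to 50 µM max for actives; DMSO baseline.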
# [2] = molecular target: rat Glutamate Metabotropic Receptor 5 (MGluR5), Grm5 (gene 24418) (UniProt P31424); experiment: NVS_GPCR_rmMGluR5: NovaScreen (NVS) G Protein-Coupled Receptor Assay for rat Glutamate Metabotropic Receptor 5 (MGluR5) (AID 2283307)
# Sequence of rat Glutamate Metabotropic Receptor 5 (MGluR5), Grm5 (gene 24418) (P31424 whole entry, looked up): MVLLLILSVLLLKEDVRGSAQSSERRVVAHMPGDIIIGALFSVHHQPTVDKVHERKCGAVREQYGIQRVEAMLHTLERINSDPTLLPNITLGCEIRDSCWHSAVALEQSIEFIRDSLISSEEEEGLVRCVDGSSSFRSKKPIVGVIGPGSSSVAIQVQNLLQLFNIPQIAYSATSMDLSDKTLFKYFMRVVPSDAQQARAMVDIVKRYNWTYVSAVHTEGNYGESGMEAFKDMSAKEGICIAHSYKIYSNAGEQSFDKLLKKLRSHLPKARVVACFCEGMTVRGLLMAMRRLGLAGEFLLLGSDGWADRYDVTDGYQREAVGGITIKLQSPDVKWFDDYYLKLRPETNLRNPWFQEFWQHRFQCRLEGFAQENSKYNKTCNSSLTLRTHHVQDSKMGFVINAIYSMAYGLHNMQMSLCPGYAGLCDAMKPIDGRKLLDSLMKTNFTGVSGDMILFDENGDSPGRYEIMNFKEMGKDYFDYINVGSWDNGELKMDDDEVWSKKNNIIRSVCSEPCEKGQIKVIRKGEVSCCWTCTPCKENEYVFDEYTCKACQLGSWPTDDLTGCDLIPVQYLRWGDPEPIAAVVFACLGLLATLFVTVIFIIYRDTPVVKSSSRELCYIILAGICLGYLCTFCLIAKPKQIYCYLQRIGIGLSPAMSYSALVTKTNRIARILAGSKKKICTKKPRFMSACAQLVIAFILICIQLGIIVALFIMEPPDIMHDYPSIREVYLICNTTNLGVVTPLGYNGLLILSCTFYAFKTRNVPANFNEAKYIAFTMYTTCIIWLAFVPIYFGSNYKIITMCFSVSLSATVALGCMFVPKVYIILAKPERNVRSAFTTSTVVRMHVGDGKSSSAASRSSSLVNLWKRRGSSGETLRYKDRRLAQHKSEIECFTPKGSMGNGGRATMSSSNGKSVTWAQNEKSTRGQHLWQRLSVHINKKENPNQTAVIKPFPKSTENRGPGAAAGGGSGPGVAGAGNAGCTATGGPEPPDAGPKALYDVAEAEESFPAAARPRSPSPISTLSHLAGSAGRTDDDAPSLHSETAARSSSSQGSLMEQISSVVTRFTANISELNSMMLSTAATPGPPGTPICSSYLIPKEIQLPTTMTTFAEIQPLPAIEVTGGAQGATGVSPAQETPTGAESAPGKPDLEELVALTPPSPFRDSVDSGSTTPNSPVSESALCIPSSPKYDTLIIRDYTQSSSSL
# Method: NVS_GPCR_rmMGluR5 is a biochemical, single-readout assay that uses extracted gene-proteins from Rat whole brain in a tissue-based cell-free assay. Measurements were taken 1.5 hours after chemical dosing in a 48-well plate.NVS_GPCR_rmMGluR5 is one of one assay component(s) measured or calculated from the NVS_GPCR_rmMGluR5 assay. It is designed to make measurements of radioligand binding, a form of binding reporter, as detected with scintillation counting signals by Filter-based radiodetection technology.Data from the assay component NVS_GPCR_rmMGluR5 was analyzed into 1 assay endpoint. This assay endpoint, NVS_GPCR_rmMGluR5, was analyzed in the positive analysis fitting direction relative to DMSO as the negative control and baseline of activity. Using a type of binding reporter, loss-of-signal activity can be used to understand changes in the binding as they relate to the gene Grm5. Furthermore, this assay endpoint can be referred to as a primary readout, because the performed assay has only produced 1 assay endpoint. To generalize the intended target to other relatable targets, this assay endpoint is annotated to the gpcr intended target family, where the subfamily is metabotropic glutamate receptor.
# Binding assays used specific radioligands (tritiated, iodinated) with non-radioactive competitive displacement ligands in agonist or antagonist protocols (as indicated) and various reference compounds and inhibitors to titrate specific binding to receptors and transporters. Most enzyme assays (CYPs, kinases, phosphatases, proteases, HDACs) used recombinant protein and specific substrates (fluorescence mostly, some colorimetric and radioactive) and inhibitors, followed by a biochemical separation of substrate and product. All assays for the biochemical HTS were initially run in duplicate at a single concentration (10 uM for CYP450 assays and 25 uM for all others). […]
# [3] = molecular target: rat Opioid Receptor, Non-selective Binding, Oprm1 (gene 25601) (UniProt P33535); experiment: NVS_GPCR_rOpiate_NonSelective: NovaScreen (NVS) G Protein-Coupled Receptor Assay for rat Opioid Receptor, Non-selective Binding (AID 2283318)
# Sequence of rat Opioid Receptor, Non-selective Binding, Oprm1 (gene 25601) (P33535 whole entry, looked up): as the sequence (P33535 whole entry, looked up) above
# Outline: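 Filter-based radioligand displacement using rat forebrain membrane preparations, measured 1.5 h post-dosing. Single-concentration duplicate screen at 25 uM, follow-up in concentration series; activity taken as signal loss relative to DMSO.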
# [4] = molecular target: rat Neurokinin-1 Receptor (NK1), Tacr1 (gene 24807) (UniProt P14600); experiment: NVS_GPCR_rNK1: NovaScreen (NVS) G Protein-Coupled Receptor Assay for rat Neurokinin-1 Receptor (NK1) (AID 2283309)
# Sequence of rat Neurokinin-1 Receptor (NK1), Tacr1 (gene 24807) (P14600 whole entry, looked up): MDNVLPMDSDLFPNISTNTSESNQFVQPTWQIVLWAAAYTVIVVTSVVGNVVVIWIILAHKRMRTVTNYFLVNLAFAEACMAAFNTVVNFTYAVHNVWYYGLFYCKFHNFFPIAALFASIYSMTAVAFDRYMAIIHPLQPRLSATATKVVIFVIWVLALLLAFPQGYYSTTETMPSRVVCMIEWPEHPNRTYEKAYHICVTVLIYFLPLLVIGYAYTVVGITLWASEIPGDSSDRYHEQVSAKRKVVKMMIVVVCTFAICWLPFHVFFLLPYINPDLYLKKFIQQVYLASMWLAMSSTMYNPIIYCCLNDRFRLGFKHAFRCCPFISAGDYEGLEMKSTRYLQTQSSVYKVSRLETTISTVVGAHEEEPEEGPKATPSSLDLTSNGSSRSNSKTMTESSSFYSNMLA
# Outline: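 Competitive radioligand binding to NK1 in rat submaxillary membranes, 1 h incubation, filtration and scintillation read-out. Compounds first screened at 25 uM in duplicate, then concentration-response for actives; signal loss relative to DMSO.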
# [5] = molecular target: Adra2b (gene 24174) (UniProt P19328); experiment: NVS_GPCR_rmAdra2B: NovaScreen (NVS) G Protein-Coupled Receptor Assay for hybird cells Adrenergic, Alpha 2B Receptor (Adra2B) (AID 2283306)
# Sequence of Adra2b (gene 24174) (P19328 whole entry, looked up): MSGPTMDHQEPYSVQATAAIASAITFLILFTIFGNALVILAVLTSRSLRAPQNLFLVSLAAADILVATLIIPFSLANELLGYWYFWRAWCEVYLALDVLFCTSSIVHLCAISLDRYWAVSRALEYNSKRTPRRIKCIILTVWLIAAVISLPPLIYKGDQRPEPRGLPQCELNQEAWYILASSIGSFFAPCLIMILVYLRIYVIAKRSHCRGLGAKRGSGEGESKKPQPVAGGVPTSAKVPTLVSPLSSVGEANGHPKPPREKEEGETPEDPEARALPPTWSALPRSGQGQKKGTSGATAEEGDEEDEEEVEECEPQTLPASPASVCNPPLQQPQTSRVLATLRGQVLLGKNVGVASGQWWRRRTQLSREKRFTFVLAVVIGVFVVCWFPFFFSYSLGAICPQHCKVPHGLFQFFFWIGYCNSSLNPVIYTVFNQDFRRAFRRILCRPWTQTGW
# Outline: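 Compounds screened first at 25 uM in duplicate, with actives followed up in concentration-response; specific radioligand displacement from hybrid neuroglioma/blastoma cell membrane preparations measured by filter scintillation counting after 1 h, normalized to DMSO.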
# [6] = molecular target: rat Somatostatin Receptor (SST), Sstr1 (gene 25033) (UniProt P28646); experiment: NVS_GPCR_rSST: NovaScreen (NVS) G Protein-Coupled Receptor Assay for rat Somatostatin Receptor (SST) (AID 2283314)
# Sequence of rat Somatostatin Receptor (SST), Sstr1 (gene 25033) (P28646 whole entry, looked up): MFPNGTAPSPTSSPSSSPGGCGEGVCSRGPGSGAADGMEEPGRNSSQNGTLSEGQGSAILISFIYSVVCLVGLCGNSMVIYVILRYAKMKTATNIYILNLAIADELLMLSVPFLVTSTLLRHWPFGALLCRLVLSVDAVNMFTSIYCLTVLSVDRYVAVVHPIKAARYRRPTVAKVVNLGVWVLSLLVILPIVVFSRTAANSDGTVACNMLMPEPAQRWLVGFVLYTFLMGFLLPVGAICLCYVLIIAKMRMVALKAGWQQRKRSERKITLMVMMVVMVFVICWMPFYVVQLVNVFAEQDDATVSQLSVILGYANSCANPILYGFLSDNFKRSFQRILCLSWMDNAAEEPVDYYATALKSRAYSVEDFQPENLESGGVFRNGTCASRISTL
# Outline: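 Single-concentration duplicate screen (25 uM), then concentration-response up to 50 uM for chemicals passing a threshold such as 30% inhibition. Membranes came from rat forebrain. Binding was measured 1 h post-dose by filter radiodetection and scintillation, relative to DMSO.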
# [7] = molecular target: rat Vasopressin 1 Receptor (V1), Avpr1a (gene 25107) (UniProt P30560); experiment: NVS_GPCR_rV1: NovaScreen (NVS) G Protein-Coupled Receptor Assay for rat Vasopressin 1 Receptor (V1) (AID 2283316)
# Sequence of rat Vasopressin 1 Receptor (V1), Avpr1a (gene 25107) (P30560 whole entry, looked up): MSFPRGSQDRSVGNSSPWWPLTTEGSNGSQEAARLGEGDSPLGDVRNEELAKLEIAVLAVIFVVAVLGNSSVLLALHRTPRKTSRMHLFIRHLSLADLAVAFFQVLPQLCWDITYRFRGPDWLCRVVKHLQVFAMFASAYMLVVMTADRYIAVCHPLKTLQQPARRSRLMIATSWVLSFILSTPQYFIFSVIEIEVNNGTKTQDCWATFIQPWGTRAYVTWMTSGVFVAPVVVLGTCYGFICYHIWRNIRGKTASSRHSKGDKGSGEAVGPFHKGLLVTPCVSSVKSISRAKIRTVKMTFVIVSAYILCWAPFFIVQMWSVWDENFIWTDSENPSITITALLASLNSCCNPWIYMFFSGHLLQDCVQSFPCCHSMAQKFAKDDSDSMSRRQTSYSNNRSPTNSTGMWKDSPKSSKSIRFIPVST
# Outline: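 Concentration-response up to 50 uM for chemicals passing a threshold such as 30% inhibition in an initial duplicate 25 uM screen. Displacement of radioligand from rat liver membranes measured after 1.5 h by filtration and scintillation.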
# [8] = molecular target: rat Neurokinin-3 Receptor (NK3), Tacr3 (gene 24808) (UniProt P16177); experiment: NVS_GPCR_rNK3: NovaScreen (NVS) G Protein-Coupled Receptor Assay for rat Neurokinin-3 Receptor (NK3) (AID 2283310)
# Sequence of rat Neurokinin-3 Receptor (NK3), Tacr3 (gene 24808) (P16177 whole entry, looked up): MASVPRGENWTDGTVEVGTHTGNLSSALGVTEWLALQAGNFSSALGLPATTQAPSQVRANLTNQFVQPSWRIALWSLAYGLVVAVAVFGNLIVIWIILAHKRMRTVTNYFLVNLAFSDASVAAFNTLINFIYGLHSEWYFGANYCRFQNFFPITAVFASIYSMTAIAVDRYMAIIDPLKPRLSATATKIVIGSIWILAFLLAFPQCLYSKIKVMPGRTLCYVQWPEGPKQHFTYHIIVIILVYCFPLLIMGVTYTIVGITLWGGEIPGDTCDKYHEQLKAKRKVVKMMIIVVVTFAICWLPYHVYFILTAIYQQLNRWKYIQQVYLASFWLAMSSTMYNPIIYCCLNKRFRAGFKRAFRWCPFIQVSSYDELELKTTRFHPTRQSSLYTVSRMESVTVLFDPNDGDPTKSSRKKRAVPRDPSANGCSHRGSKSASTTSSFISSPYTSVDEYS
# Outline: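 Filter-based radioligand displacement on rat cortex membrane preparations, read by scintillation 2 h post-dose. Chemicals first tested in duplicate at 25 uM; actives followed up in concentration series with a 50 uM maximum.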
# [9] = molecular target: rat Neonicotinoid receptor (NNR), Chrna7 (gene 25302) (UniProt Q05941); experiment: NVS_LGIC_rNNR_BungSens: NovaScreen (NVS) Ligand-Gated Ion Channel Assay for rat Neonicotinoid receptor (NNR) (AID 2283315)
# Sequence of rat Neonicotinoid receptor (NNR), Chrna7 (gene 25302) (Q05941 whole entry, looked up): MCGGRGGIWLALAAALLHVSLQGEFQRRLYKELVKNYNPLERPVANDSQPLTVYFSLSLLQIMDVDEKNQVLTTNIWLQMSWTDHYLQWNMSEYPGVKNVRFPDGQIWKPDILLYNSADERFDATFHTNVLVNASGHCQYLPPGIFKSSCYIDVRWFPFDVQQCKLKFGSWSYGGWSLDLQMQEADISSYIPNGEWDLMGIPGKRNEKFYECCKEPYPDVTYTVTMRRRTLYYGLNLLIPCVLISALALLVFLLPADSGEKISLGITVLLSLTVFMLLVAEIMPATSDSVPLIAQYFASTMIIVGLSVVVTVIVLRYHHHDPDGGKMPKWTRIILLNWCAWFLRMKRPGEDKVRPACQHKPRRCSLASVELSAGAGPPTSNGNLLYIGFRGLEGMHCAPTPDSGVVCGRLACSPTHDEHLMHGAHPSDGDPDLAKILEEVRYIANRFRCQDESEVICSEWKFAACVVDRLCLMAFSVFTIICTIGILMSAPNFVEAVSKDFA
# Method: NVS_LGIC_rNNR_BungSens is a biochemical, single-readout assay that uses extracted gene-proteins from Rat cortical membranes in a tissue-based cell-free assay. Measurements were taken 2.5 hours after chemical dosing in a 48-well plate.NVS_LGIC_rNNR_BungSens is one of one assay component(s) measured or calculated from the NVS_LGIC_rNNR_BungSens assay. It is designed to make measurements of radioligand binding, a form of binding reporter, as detected with scintillation counting signals by Filter-based radiodetection technology.Data from the assay component NVS_LGIC_rNNR_BungSens was analyzed into 1 assay endpoint. This assay endpoint, NVS_LGIC_rNNR_BungSens, was analyzed in the positive analysis fitting direction relative to DMSO as the negative control and baseline of activity. Using a type of binding reporter, loss-of-signal activity can be used to understand changes in the binding as they relate to the gene Chrna7. Furthermore, this assay endpoint can be referred to as a primary readout, because the performed assay has only produced 1 assay endpoint. To generalize the intended target to other relatable targets, this assay endpoint is annotated to the ion channel intended target family, where the subfamily is ligand-gated ion channel.
# Binding assays used specific radioligands (tritiated, iodinated) with non-radioactive competitive displacement ligands in agonist or antagonist protocols (as indicated) and various reference compounds and inhibitors to titrate specific binding to receptors and transporters. Most enzyme assays (CYPs, kinases, phosphatases, proteases, HDACs) used recombinant protein and specific substrates (fluorescence mostly, some colorimetric and radioactive) and inhibitors, followed by a biochemical separation of substrate and product. All assays for the biochemical HTS were initially run in duplicate at a single concentration (10 uM for CYP450 assays and 25 uM for all others). […] Each assay was run with positive and negative controls, and concurrent controls on every plate. The follow-up (secondary) screen tested active chemical-pairs in concentration series, as well as a few additional assays not tested in the primary screen, some selected negative inactives, and several cases re-run in the concentration series for confirmatory purposes.
smiles,measurement,setting,value
CC[C@H](C)[C@@H](C(=O)O)n1sc2ccccc2c1=O,AC50,[1],3.52 µM (active)
OC1CCCCC1,outcome,[2],inactive
ClC1=C(Cl)C(Cl)(Cl)C(Cl)=C1Cl,outcome,[3],inactive
O=C(O)Cc1cc(I)c(Oc2cc(I)c(O)c(I)c2)c(I)c1,outcome,[4],inactive
same,outcome,[1],inactive
same,outcome,[3],inactive
CCCCCCCC(=O)O,outcome,[5],inactive
same,outcome,[1],inactive
same,outcome,[3],inactive
CC(=O)CC(C)(C)O,outcome,[3],inactive
COCC(C)OCC(C)O (stereo not given),outcome,[3],inactive
c1ccc2c(c1)Cc1ccccc1-2,outcome,[3],inactive
CC(C)CCCCCCOC(=O)CCCCC(=O)OCCCCCCC(C)C,outcome,[2],inactive
same,outcome,[4],inactive
O=C(OCCOCCOC(=O)c1ccccc1)c1ccccc1,outcome,[4],inactive
CCC(=C(c1ccc(O)cc1)c1ccc(OCCN(C)C)cc1)c1ccccc1,outcome,[4],inactive
CC(C)(C)c1ccc(O)c(C(C)(C)C)c1,AC50,[6],10.7 µM (active)
CCCOc1sc(C(=O)N2CCC(c3cc(CN)ccc3F)CC2)c(C)c1Br,AC50,[5],6.34 µM (active)
same,AC50,[4],23.2 µM (active)
same,AC50,[7],23.2 µM (active)
same,AC50,[3],11 µM (active)
O=C(O)c1ccccc1C(c1ccc(O)cc1)c1ccc(O)cc1,outcome,[4],inactive
CC#C[C@]1(O)CC[C@H]2[C@@H]3CCC4=CC(=O)CCC4=C3[C@@H](c3ccc(N(C)C)cc3)C[C@@]21C,AC50,[5],6.9 µM (active)
same,outcome,[2],inactive
same,outcome,[4],inactive
same,outcome,[8],inactive
same,AC50,[1],2.59 µM (active)
same,outcome,[9],inactive
same,outcome,[7],inactive
same,AC50,[3],0.404 µM (active)
